Data on one molecule can be found in the supplement of paper PMC8728848.

Common to all, as to experiment: glycan array binding signal (z-score within array); higher = stronger binding
Conditions in all cases: glycan notation: IUPAC condensed, linker removed

Assay [1] deals with Neu5Ac(a2-3)Gal(b1-4)GlcNAc(b1-3)Gal(b1-4)GlcNAc(b1-3)Gal(b1-4)GlcNAc. An outline of the steps: (§1)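 Columns mapping to the same glycan were averaged after glycan names were converted to IUPAC-condensed notation. The data come from 3228 arrays in the Consortium for Functional Glycomics database, limited to those with an available protein sequence. Binding is reported as a within-array Z-score averaged across arrays of one protein sequence and across linkers.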

In assay [2] the target is Neu5Ac(a2-3)Gal(b1-4)GlcNAc(b1-3)Gal(b1-4)GlcNAc(b1-3)GalNAc. A digest of the protocol: as §1
Assay [3] addresses Neu5Ac(a2-3)Gal(b1-4)GlcNAc6S. A digest of the protocol:
as §1

In assay [4] the target is Neu5Ac(a2-3)Gal(b1-4)[Fuc(a1-3)]GlcNAc6S. An outline of the steps:
as §1

The target of assay [5] is Neu5Ac(a2-3)Gal6S(b1-4)GlcNAc. An outline of the steps: as §1
Assay [6] has as its target Neu5Ac(a2-3)Gal6S(b1-4)[Fuc(a1-3)]GlcNAc. A digest of the protocol:
as §1

The target in a further assay is Neu5Ac(a2-6)Gal(b1-4)Glc. An outline of the steps:
as §1

Assay [7] concerns the target Neu5Ac(a2-6)Gal(b1-4)GlcNAc(b1-3)[Neu5Ac(a2-6)Gal(b1-4)GlcNAc(b1-6)]GalNAc. A digest of the protocol: as §1
For a further assay, the target named is Neu5Ac(a2-8)Neu5Ac. An outline of the steps: as §1
Assay [8] deals with Neu5Ac(a2-8)Neu5Ac(a2-3)Gal(b1-3)GalNAc(b1-4)[Neu5Ac(a2-3)]Gal(b1-4)Glc. An outline of the steps: as §1
For assay [9], the target named is Neu5Gc(a2-3)Gal(b1-3)[Fuc(a1-4)]GlcNAc. An outline of the steps: as §1
For assay [10], the target named is Neu5Gc(a2-3)Gal(b1-4)GlcNAc(b1-3)Gal(b1-4)GlcNAc(b1-2)Man(a1-3)[Neu5Gc(a2-3)Gal(b1-4)GlcNAc(b1-3)Gal(b1-4)GlcNAc(b1-2)Man(a1-6)]Man(b1-4)GlcNAc(b1-4)GlcNAc. An outline of the steps:
as §1

A further assay concerns the target Neu5Gc(a2-6)GalNAc. An outline of the steps:
as §1

In assay [11] the target is Neu5Gc(a2-8)Neu5Ac(a2-3)Gal(b1-4)GlcNAc. An outline of the steps: as §1

The full list was thinned out, with the strongest signals kept by preference.

B1: diCBM40 CPF071 (Clostridium perfringens) (protein)
chain: MAHHHHHHVGTGSNDDDDKSPDPMLSSLGEYKDINLESSNASNITYDLEKYKNLDEGTIVVRFNSKDSKIQSLLGISNSKTKNGYFNFYVTNSRVGFELRNQKNEGNTQNGTENLVHMYKDVALNDGDNTVALKIEKNKGYKLFLNGKMIKEVKDTNTKFLNNIENLDSAFIGKTNRYGQSNEYNFKGNIGFMNIYNEPLGDDYLLSKTGETKALNGSELGSGSGLSSLGEYKDINLESSNASNITYDLEKYKNLDEGTIVVRFNSKDSKIQSLLGISNSKTKNGYFNFYVTNSRVGFELRNQKNEGNTQNGTENLVHMYKDVALNDGDNTVALKIEKNKGYKLFLNGKMIKEVKDTNTKFLNNIENLDSAFIGKTNRYGQSNEYNFKGNIGFMNIYNEPLGDDYLLSKTGETK
With B1, the “glycan array binding signal (z-score)” value in assay [1] is 5.87; in [2], -0.157; in [3], 7.8; in [4], 5.95; in assay [5] it was 7.24; in assay [6], 4.71. Besides, the “glycan array binding signal (z-score)” value with Neu5Ac(a2-6)Gal(b1-4)Glc is 0.183; in [7] it was -0.197; with Neu5Ac(a2-8)Neu5Ac it was -0.046; in assay [8] it was -0.2; in assay [9], 0.647; in assay [10] it was 6.28. Further, the “glycan array binding signal (z-score)” value with Neu5Gc(a2-6)GalNAc was -0.044; in [11], -0.252.
